Compound activity deposited in PubChem by National Center for Advancing Translational Sciences (NCATS).
PTHR1 agonist = agonists of human PTHR1 parathyroid hormone receptor | HEK293 GP2 PTHR1 cells, GloSensor cAMP luminescence, 1 h | AID 743266 | 410,000 compounds, 0.075% hits | Potency, µM (series often up to 115 µM), for inactives: at the highest dose activation, hits mostly activators | Q03431; note: potency is the fitted concentration of half-maximal effect; nearly all actives have a fitted effect of over 55% in size
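HEK-293-derived GP2 cells expressing PTHR1 and a GloSensor cAMP reporter, 3,000/well, plated overnight, given luciferin plus IBMX (each 0.5 mM as added) for 1 h at 37 °C, then compound for 1 h at 37 °C. Luminescence was read after 15 min at room temperature.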
GLP-1R agonist = GLP-1 receptor (human) agonism; 380,000 compounds, 0.007% hits; HEK293 GLP-1R CRE-luciferase, luminescence, 4-6 h; cells express a hypersensitive GLP-1R form; Potency, µM (titrated, usually from 45.6 µM), for inactives: at the top dose activation, actives largely listed as activators; note: potency is the fitted concentration of half-maximal effect; % of control where 0% means no effect
LDHA block = inhibitors of human lactate dehydrogenase A; P00338; purified LDHA, NADH/diaphorase-resazurin fluorescence; hits give low values; activity change, % (values are at about 110 or 230 µM); 480,000 compounds, 0.15% hits; in the data active = activity change below about -30%; inconclusive = mostly about -25% to -30%;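 note: plate controls were DMSO wells for no effect and wells without enzyme for full effect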
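Remaining NADH was detected by diaphorase (0.133 mg/mL) converting 37 µM resazurin to fluorescent resorufin, read at 0 and 20 minutes. The preceding 5-minute room-temperature reaction used 2 nM LDHA, 0.2 mM sodium pyruvate and 0.06 mM NADH at pH 7.4.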
IDH1 R132H inh = blocks human mutant IDH1 R132H enzyme | O75874 | IDH1-R132H enzyme, NADPH consumption, diaphorase/resazurin fluorescence | Potency, µM (series often up to 76.6 µM), without a hit: at the highest dose activity change, negative = inhibition, most hits filed as inhibitors | 390,000 compounds, 0.093% hits | AID 602179; note: potency is the fitted concentration of half-maximal effect; % is set by controls: 0 for no effect and ±100 for the full control effect; nearly all actives have a fitted effect of over 65% in size
Target sequence (O75874 whole entry R132H, stated change not applied): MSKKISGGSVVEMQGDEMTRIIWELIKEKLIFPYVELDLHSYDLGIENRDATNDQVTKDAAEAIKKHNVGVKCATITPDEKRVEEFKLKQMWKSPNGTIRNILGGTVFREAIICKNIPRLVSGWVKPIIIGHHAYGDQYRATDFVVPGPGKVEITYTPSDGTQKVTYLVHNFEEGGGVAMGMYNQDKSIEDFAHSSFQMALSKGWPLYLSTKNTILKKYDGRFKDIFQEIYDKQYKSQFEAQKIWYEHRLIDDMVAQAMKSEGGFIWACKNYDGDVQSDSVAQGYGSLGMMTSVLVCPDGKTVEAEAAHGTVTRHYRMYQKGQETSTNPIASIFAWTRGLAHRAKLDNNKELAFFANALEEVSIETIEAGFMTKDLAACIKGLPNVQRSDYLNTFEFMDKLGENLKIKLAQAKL
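IDH1-R132H (0.5 ug/mL) preincubated 30 min with compound, then NADPH (0.016 mM) and alpha-KG (2 mM) added; 80 min at RT, pH 7.5. Remaining NADPH coupled via diaphorase/resazurin to fluorescence (540/590 nm); concentration-response curves normalized to no-enzyme control.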
HEK293 tox = cytotoxicity in counter-screen for GLP-1R inverse agonists; 410,000 compounds, 0.13% hits; HEK293 cAMP-luciferase reporter cells, luminescence, 24 h; AID 624418; Potency, µM (top dose mostly 38.3 µM), without a hit: top-dose activity change, negative = inhibition, actives largely listed as inhibitors;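 note: loss of luciferase light is scored as toxicity; potency is the fitted concentration of half-maximal effect; % is set by controls: 0 for no effect and ±100 for the full control effect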
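A 23 nL compound transfer followed 12 hours of cell culture at 37 deg C; exposure then lasted 24 hr. Luciferase assay detection reagent was dispensed and plates read for luminescence after a 12 min room-temperature wait.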
GLP-1R inv ag = GLP-1 receptor (human) inverse agonism; P43220; HEK293 GLP-1R CRE-luciferase, luminescence, 24 h; GLP-1R form is constitutively active; Potency, µM (highest dose often 38.3 µM), for inactives: at the highest dose activity change, negative = inhibition, usual class: inhibitors; 410,000 compounds, 1.6% hits; AID 624417; note: potency is the fitted concentration of half-maximal effect; % is set by controls: 0 for no effect and ±100 for the full control effect; nearly all actives have a fitted effect of over 55% in size
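Using stably transfected HEK293 (constitutively active GLP-1R, cAMP-luciferase reporter), compounds were incubated 24 hr and luciferase measured by luminescence.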
Starred values were filed as active, the others as inactive; i = inactive; u = inconclusive; x = no result shown; ! = not active in a repeat; [ ] = dose if it differs, or a comment. The list is not random: actives were taken first. Their share in the collection is about 1.7%. Unless noted, calls come from the whole dose curve; as a rule, active = well fitted curve in the direction sought with a large enough effect; inconclusive = small, poorly fitted or top-dose-only effect, or another doubt; inactive = no such curve, though single readings can be large; an effect the other way counts as inactive or inconclusive.

SMILES	PTHR1 agonist	GLP-1R agonist	LDHA block	IDH1 R132H inh	HEK293 tox	GLP-1R inv ag
Cn1c(=O)c2nc(SCC(=O)N3CCOCC3)n(C)c2n(C)c1=O	x	x	-1	x	x	x
O=[N+]([O-])c1ccc(C2CCCC/C2=N\OCc2cccc(F)c2)c([N+](=O)[O-])c1 (stereo unspecified)	-12%	-4%	-4	6%	21%	10µM*
CCCC(=O)Nc1scc(-c2ccc(OC)c(OC)c2)c1C(=O)OCC	x	x	6	x	x	x
CCCCCCC[C@@H](C/C=C/CCC(=O)N(C)C/C(=C/Cl)C/C(=C\C(=O)N1C[C@H](O)CC1=O)OC)OC	-48%	4%	10	9%	-19%	11µM*
COc1ccc(CN2CCN(Cc3ccc(C(F)(F)F)cc3)CC2)c(OC)c1	i	19%	-21	14%	-17%	11µM*
CN(CC1COc2ccccc2O1)C(=S)NC1CCCCC1 (stereo unspecified)	-75%	-2%	1	-1%	-5%	5µM*
COc1cc(OC)cc(C(=O)N2CCN(C3CCN(Cc4ccccc4)CC3)CC2)c1	-9%[57.5 µM]	-3%	-31*	2%	-38%	0%
Cc1oc(-c2ccc(C(=O)N(C)Cc3ccccc3)cc2)nc1CN1CCc2ccccc21	-17%	13%	-5	1%	0%	11µM*
CNC(=S)N(C)Cc1ccccc1Br	x	x	-1	x	x	x
CCOC(=O)Cn1nc(-c2ccc(F)cc2)cc(Cc2ccccc2)c1=O	i	20%	-5	11%	32%	11µM*
CC(=O)/C(N=Nc1nc2c([nH]1)c(=O)n(C)c(=O)n2C)=C(\C)O	i	13µM*	-1	1%	2%	80%
COc1ccc(/C=C(/F)c2nc3ccccc3s2)cc1	x	x	15	x	x	x
CCN(CC)S(=O)(=O)c1cc(-c2n[nH]c(=O)c3ccccc23)ccc1C	x	x	-33*	x	x	x
COc1ccc(OC)c(/C=C/c2ccc3ccccc3n2)c1	x	x	-3	x	x	x
COc1cccc(NCc2cc(=O)oc3cc(C)c(C(C)C)cc23)c1	-44%	17%	3	6%	-18%	11µM*
Cc1cc(C)c(S(=O)(=O)/N=C2/C=C(Sc3ncn[nH]3)C(=O)c3ccccc32)cc1C	-11%	-33%	39	16%	u	10µM*
CN1CC=C2C(C#N)=C(N)C(C#N)(C#N)[C@H](c3cccs3)[C@H]2C1	i	-31%	1	3%	28%	u
CSc1ccc(NC(=O)C(C)N2CCN(C)CC2)cc1 (stereo unspecified)	i	-4%	-35*	12%	7%	4%
Cc1ccccc1NC(=S)NC(=O)C1CCCCC1	i	1%	-1	0%	u	8.9µM*
CCOC(=O)c1ccc(NCc2ccc(Cl)cc2Cl)cc1	x	x	13	x	x	x
OC(COc1ccc(CNCCc2ccccc2F)cc1)CN1CCCCC1 (stereo unspecified)	-10%	-3%	-4	-6%	3%	5µM*
Cc1ccc2c(c1)NC(=O)[C@@]1(C)[C@@H](c3ccccc3)[C@H]3COc4ccccc4[C@@H]3N1C2=O	-15%	-2%	-1	-1%	7%	u
Cc1c(Cl)ccc2c(C(=O)NCCN3CCCCC3)cc(-c3ccccn3)nc12	i	5%	-9	0%	u	3.5µM*
C=CCNC(=O)/C=C/c1cnc2ccccc2n1	x	x	2	x	x	x
S=C1NN=C(c2ccccc2)C(c2ccccc2)N1 (stereo unspecified)	x	x	4	x	x	x
SMILES	PTHR1 agonist	GLP-1R agonist	LDHA block	IDH1 R132H inh	HEK293 tox	GLP-1R inv ag
CCNC(=S)N1CCC(Cc2ccccc2)CC1	-5%	0%	-1	7%	-4%	u
O=C(O)Cn1cc(C(C(=O)O)N2CCN(Cc3cccnc3)CC2)c2ccc(F)cc21 (stereo unspecified)	x	x	0	x	x	x
CN1CCC(C(=O)N2CCCC(C(=O)c3ccc4c5c(cccc35)CC4)C2)CC1 (stereo unspecified)	i	-1%	1	2%	-8%	8.9µM*
O=C(NC(=S)Nc1ccccc1CO)C1CCCCC1	-16%	26%	-8	-8%	5%	-9%
Cc1ccc2oc(=O)cc(-c3cc4ccccc4o3)c2c1	x	x	-19	x	x	x
Cc1ccc(N(C(=O)C(F)(F)F)C(C(=O)NC2CCCCC2)c2cccs2)cc1C (stereo unspecified)	-35%[57.5 µM]	-9%	-2	3%	u	-10%
O=C(c1ccc(Cl)c([N+](=O)[O-])c1)N1CCN(S(=O)(=O)c2ccc(Cl)cc2)CC1	-22%	-3%	-1	3%	-9%	u
COc1ccc(CN2CCC(N3CC(C)OC(C)C3)CC2)c(OC)c1 (stereo unspecified)	-9%	2%	-32*	-6%	-17%	-7%
CN(CC(=O)Nc1ccc(F)cc1)C(=O)c1cc2c(s1)CCCCC2	-18%	19%	-7	-10%	-16%	10µM*
Clc1ccc(Cn2nc(-c3ccccc3)nc2-c2ccccc2)cc1	-31%	0%	0	-1%	-1%	7.9µM*
Cc1cc(N2CCN(Cc3nc(-c4ccc(Cl)cc4)oc3C)CC2)cc(C)n1	-30%	8%	-6	-2%	u	1µM*
CC(C)n1c(Nc2ccccc2)nc2ccccc21	-14%[57.5 µM]	3%	-3	3%	-9%	11µM*
Cn1c(Sc2ccc(Cl)cc2)c(C=O)c2ccccc21	-38%[57.5 µM]	-35%	0	8%	u	3.2µM*
O=C(NCc1ccccn1)c1cccc(Cl)c1	x	x	2	x	x	x
COc1ccc(NC(=O)c2cc3n(n2)C(C(F)(F)F)CC(c2ccco2)N3)cc1 (stereo unspecified)	-16%[57.5 µM]	-13%	-5	1%	-20%	-44%
COc1cccc(-c2ncc3ccccc3c2COC(=O)c2ccc(F)cc2)c1	-46%	11%	-1	0%	0%	11µM*
O=C(NCc1ccccn1)c1cc(-c2ccc(-c3ccccc3)cc2)nc2ccccc12	-35%	3%	-13	-15%	-8%	2µM*
CCc1ccc(/C=N/Nc2ccc(S(=O)(=O)Nc3ccc(C)cc3C)cc2[N+](=O)[O-])cc1	x	x	-13	x	x	x
CN(C)CCCCCCCCCCC(=O)/C=N/O	i	4%	-9	4%	-6%	10µM*
CCCCc1nn2c(C)c(-c3ccc(OCC)cc3)nc2s1	-14%	x	0	16%	-12%	10µM*
